Data published in PubChem BioAssay.
Activity calls are given as the source filed them.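 How the source made its calls: active means normalized viability below 100% at a tested concentration; inactive means the rest.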 *1 amine or outer side, *2 acyl side, *3 side chain or, on linkers, in order; H or OH if unused. Where a SMILES comes first, the peptide text is derived from it. Bridges are numbered along the chain shown (N, C = ends). Roman numbers before positions name the chains, in order. [ ]: non-standard residue; d: D form. Hexamethylenediamine = C(CCCN[*:2])CCN[*:1]; Dip = N[C@H](C(=O)O)C(c1ccccc1)c1ccccc1; Chg = N[C@H](C(=O)O)C1CCCCC1; NMeA = CN[C@@H](C)C(=O)O

Experiment: ovarian cancer cell viability with rucaparib, profiling panel, oncology-focused library, rucaparib conditional (AID 1508598)
Settings: patient-derived ovarian cancer cells, CellTiter-Glo viability, 144 h, stronger effect = lower value
[1] = at 5 µM, OCI-P5x cells, with rucaparib 20 µM, 100% = cells with rucaparib alone
[2] = at 5 µM, OCI-P5x cells, without rucaparib
[3] = at 0.000305 µM, OCI-C5x cells, with rucaparib 10 µM, 100% = cells with rucaparib alone
[4] = at 0.000305 µM, OCI-C5x cells, without rucaparib
[5] = at 0.000305 µM, OCI-P5x cells, with rucaparib 20 µM, 100% = cells with rucaparib alone
[6] = at 0.000305 µM, OCI-P5x cells, without rucaparib
[7] = at 0.00122 µM, OCI-C5x cells, with rucaparib 10 µM, 100% = cells with rucaparib alone
[8] = at 0.00122 µM, OCI-C5x cells, without rucaparib
[9] = at 0.00122 µM, OCI-P5x cells, with rucaparib 20 µM, 100% = cells with rucaparib alone
[10] = at 0.00122 µM, OCI-P5x cells, without rucaparib
[11] = at 0.00488 µM, OCI-C5x cells, with rucaparib 10 µM, 100% = cells with rucaparib alone
[12] = at 0.00488 µM, OCI-C5x cells, without rucaparib
[13] = at 0.00488 µM, OCI-P5x cells, with rucaparib 20 µM, 100% = cells with rucaparib alone
[14] = at 0.00488 µM, OCI-P5x cells, without rucaparib
[15] = at 0.0195 µM, OCI-C5x cells, with rucaparib 10 µM, 100% = cells with rucaparib alone
[16] = at 0.0195 µM, OCI-C5x cells, without rucaparib
[17] = at 0.0195 µM, OCI-P5x cells, with rucaparib 20 µM, 100% = cells with rucaparib alone
[18] = at 0.0195 µM, OCI-P5x cells, without rucaparib
[19] = at 0.0781 µM, OCI-C5x cells, with rucaparib 10 µM, 100% = cells with rucaparib alone
[20] = at 0.0781 µM, OCI-C5x cells, without rucaparib
[21] = at 0.0781 µM, OCI-P5x cells, with rucaparib 20 µM, 100% = cells with rucaparib alone
[22] = at 0.0781 µM, OCI-P5x cells, without rucaparib
[23] = at 0.313 µM, OCI-C5x cells, with rucaparib 10 µM, 100% = cells with rucaparib alone
[24] = at 0.313 µM, OCI-C5x cells, without rucaparib
[25] = at 0.313 µM, OCI-P5x cells, with rucaparib 20 µM, 100% = cells with rucaparib alone
[26] = at 0.313 µM, OCI-P5x cells, without rucaparib
[27] = at 1.25 µM, OCI-C5x cells, with rucaparib 10 µM, 100% = cells with rucaparib alone
[28] = at 1.25 µM, OCI-C5x cells, without rucaparib
[29] = at 1.25 µM, OCI-P5x cells, with rucaparib 20 µM, 100% = cells with rucaparib alone
[30] = at 1.25 µM, OCI-P5x cells, without rucaparib
[31] = at 5 µM, OCI-C5x cells, with rucaparib 10 µM, 100% = cells with rucaparib alone
[32] = at 5 µM, OCI-C5x cells, without rucaparib

Measured: viability

COc1cccc(-c2cc(F)ccc2[C@H]2Cc3nc(N)nc(C)c3C(=O)N2)n1
active: [1] 4.5% | [2] 3.25%

C[C@]12CCC(=O)C=C1CC[C@@H]1[C@H]2[C@H](O)C[C@@]2(C)[C@H]1CC[C@@]2(O)C(=O)CO
active: [9] 98.6% | [2] 99.3%
inactive: [3] 107% | [4] 119% | [5] 105% | [6] 115% | [7] 109% | [8] 116% | [10] 109% | [11] 114% | [12] 121% | [13] 102% | [14] 117% | [15] 110% | [16] 128% | [17] 109% | [18] 112% | [19] 112% | [20] 132% | [21] 103% | [22] 115% | [23] 103% | [24] 119% | [25] 104% | [26] 114% | [27] 111% | [28] 118% | [29] 103% | [30] 114% | [31] 125% | [32] 120% | [1] 103%

COc1cccc2c1C(=O)c1c(O)c3c(c(O)c1C2=O)C[C@@](O)(C(=O)CO)C[C@H]3O[C@H]1C[C@H](N)[C@@H](O)[C@H](C)O1
active: [7] 94.3% | [11] 90.6% | [12] 95.4% | [14] 97.5% | [15] 78.4% | [16] 75.5% | [17] 92% | [18] 54.5% | [20] 83.9% | [21] 54% | [22] 30.8% | [23] 37.5% | [24] 43.3% | [25] 45.3% | [26] 15.5% | [27] 15.6% | [28] 31.1% | [29] 11.7% | [30] 10.8% | [31] 8.09% | [32] 2.52% | [1] 3.69% | [2] 5.43%
inactive: [3] 101% | [4] 108% | [5] 107% | [6] 105% | [8] 106% | [9] 103% | [10] 106% | [13] 106% | [19] 103%

CN[C@@H](C)C(=O)N[C@H](C(=O)N1CCC[C@H]1C(=O)N[C@H](C(=O)NCCCCCCNC(=O)[C@@H](NC(=O)[C@@H]1CCCN1C(=O)[C@@H](NC(=O)[C@H](C)NC)C1CCCCC1)C(c1ccccc1)c1ccccc1)C(c1ccccc1)c1ccccc1)C1CCCCC1 (I: H-[NMeA][Chg]P[Dip] / II: H-[NMeA][Chg]P[Dip]; linker I:C-II:C via Hexamethylenediamine)
inactive: [3] 121% | [4] 115% | [7] 119% | [8] 106% | [11] 129% | [12] 111% | [15] 115% | [16] 108% | [19] 110% | [20] 112% | [23] 114% | [24] 116% | [28] 105% | [32] 120%
active: [5] 85.6% | [6] 93.2% | [9] 95.3% | [10] 94.9% | [13] 83.7% | [14] 94.7% | [17] 81.4% | [18] 99.5% | [21] 39.3% | [22] 85.3% | [25] 19.6% | [26] 54.1% | [27] 96.9% | [29] 13.6% | [30] 21.5% | [31] 89.4% | [1] 0.911% | [2] 7.49%

CO[C@H]1C[C@@H]2CC[C@@H](C)[C@@](O)(O2)C(=O)C(=O)N2CCCC[C@H]2C(=O)O[C@H]([C@H](C)C[C@@H]2CC[C@@H](O)[C@H](OC)C2)CC(=O)[C@H](C)/C=C(\C)[C@@H](O)[C@H](OC)C(=O)[C@H](C)C[C@H](C)/C=C/C=C/C=C/1C
active: [5] 87.8% | [6] 75.2% | [7] 99.6% | [9] 91.5% | [10] 64.8% | [11] 94.9% | [12] 95.5% | [13] 83.5% | [14] 62.3% | [16] 95.6% | [17] 87.8% | [18] 62.5% | [20] 89.7% | [21] 92.1% | [22] 60% | [24] 97.8% | [25] 94.8% | [26] 63.9% | [28] 99.2% | [29] 93.7% | [30] 61.2% | [1] 65% | [2] 61%
inactive: [3] 117% | [4] 111% | [8] 102% | [15] 101% | [19] 103% | [23] 107% | [27] 105% | [31] 118% | [32] 107%

C[C@@H]1C[C@H]2[C@@H]3CCC4=CC(=O)C=C[C@]4(C)[C@]3(F)[C@H](O)C[C@]2(C)[C@]1(O)C(=O)CO
active: [29] 95.5% | [1] 90.8%
inactive: [3] 111% | [4] 118% | [5] 107% | [6] 121% | [7] 117% | [8] 125% | [9] 110% | [10] 123% | [11] 102% | [12] 116% | [13] 112% | [14] 115% | [15] 111% | [16] 117% | [17] 108% | [18] 114% | [19] 108% | [20] 107% | [21] 100% | [22] 110% | [23] 111% | [24] 109% | [25] 104% | [26] 108% | [27] 109% | [28] 116% | [30] 101% | [31] 117% | [32] 108% | [2] 101%

C=C1/C(=C/C=C2\CCC[C@@]3(C)[C@H]2CC[C@H]3[C@H](C)/C=C/[C@@H](C)C(C)C)C[C@H](O)C[C@@H]1O
inactive: [5] 101% | [6] 100% | [9] 105% | [12] 104% | [13] 105% | [14] 102% | [15] 103% | [16] 100% | [17] 102% | [18] 102% | [20] 100% | [21] 105% | [22] 101% | [25] 107% | [26] 104% | [27] 101% | [28] 102% | [30] 103% | [31] 120% | [32] 111% | [1] 111% | [2] 103%
active: [3] 99.9% | [4] 95% | [7] 97.2% | [8] 100% | [10] 99.9% | [11] 94% | [19] 97.1% | [23] 96.7% | [24] 96.6% | [29] 98.4%

CC1(C)C=C(CN2C/C(=C/c3ccc(F)cc3)C(=O)/C(=C/c3ccc(F)cc3)C2)C(C)(C)N1O
active: [5] 90.6% | [6] 90.1% | [9] 80% | [10] 81.9% | [13] 74.5% | [14] 83.8% | [17] 71% | [18] 81.9% | [25] 96.7% | [1] 55.9% | [2] 97.4%
inactive: [3] 136% | [4] 110% | [7] 117% | [8] 106% | [11] 131% | [12] 112% | [15] 127% | [16] 112% | [19] 124% | [20] 117% | [21] 102% | [22] 106% | [23] 125% | [24] 109% | [26] 103% | [27] 127% | [28] 118% | [29] 102% | [30] 105% | [31] 124% | [32] 115%
